PubChem BioAssay (Tox21)
Inconclusive results are not listed. Where a call stands in place of a potency, no number is given. Calls of active or inactive are those of the source. Unless noted, calls follow the shape of the dose curve; as a rule, active = well fitted curve in the direction sought with a large enough effect in the repeat runs; inconclusive = weak or mixed curves; inactive = no such curve, though single readings can be large; an effect the other way counts as inactive or inconclusive.

Key:
[1] = qHTS assay to identify small molecule antagonists of the estrogen related receptor (ERR) signaling pathway (AID 1224819; also: nearly all actives have a fitted effect of over 50% in size); details: ERR reporter cell line, luciferase inhibition; series mostly up to 46.1 µM
Outline: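 ERR reporter cells were plated at 2,000 cells/well and left 6 h at 37 C/5% CO2 before pin-tool transfer of compounds in DMSO. After 18 h at 37 C, One-Glo was added and luminescence was read 30 min later at room temperature.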

[2] = qHTS assay to identify small molecule agonists of the estrogen related receptor (ERR) signaling pathway (AID 1224820); details: ERR reporter cell line, luciferase agonist mode; series mostly up to 46.1 µM
Outline: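 Following a 6 h settling period, 2,000 ERR cells per well receive DMSO-dissolved compounds by pin tool and incubate 18 h at 37 C; agonist activity is scored from One-Glo luminescence read 30 min post-addition.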

[3] = system: estrogen-related receptor alpha (ERRalpha) with PGC-1alpha coactivator, human; experiment: qHTS assay to identify small molecule antagonists of the estrogen related receptor signaling pathway with the pleiotropic PPARgamma coactivator (PGC) (AID 1224821; calls by dose curve; also: nearly all actives have a fitted effect of over 50% in size); details: ERR/PGC reporter cell line, luciferase, antagonist mode; series mostly up to 46.1 µM
Outline: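 Screening used NTP's PGC/ERR cells, dosed via pin tool with compound in DMSO alongside positive and negative controls. After 18 h at 37 C, One-Glo reagent sat 30 min at room temperature before luminescence detection.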

[4] = qHTS assay to identify small molecule antagonists of the estrogen related receptor signaling pathway with the pleiotropic PPARgamma coactivator (PGC) cell viability counter screen (AID 1224822;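 also: viability read after 17.5 h compound exposure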); details: ERR/PGC reporter cell line viability counter screen; series mostly up to 46.1 µM
Outline: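 Viable cell signal (CellTiter-Fluor, 30 min, 37 C/5% CO2) was measured in PGC/ERR cells after a 17.5 h compound incubation.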

[5] = qHTS assay to identify small molecule agonists of the estrogen related receptor signaling pathway with the pleiotropic PPARgamma coactivator (PGC) (AID 1224823); details: ERR/PGC reporter cell line, luciferase agonist mode; series mostly up to 46.1 µM
Outline: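 In this quantitative high-throughput screen, an 18 h, 37 C treatment of PGC/ERR cells with compounds in DMSO preceded a One-Glo luminescence read taken after 30 min at room temperature.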
Potency is read from the fitted curve at half-maximal effect.

| Structure (SMILES) | Potency [1] | Potency [2] | Potency [3] | Potency [4] | Potency [5] |
| --- | --- | --- | --- | --- | --- |
| COC1(C2=NCCN2)COc2ccccc2O1 (stereo not given) | inactive | inactive | inactive | inactive | inactive |
| CCOC(=O)C1=C(C)NC(C)=C(C(=O)OCC)C1c1c(F)c(F)c(F)c(F)c1F | 19.6 µM (active) | inactive | 25.6 µM (active) | – | inactive |
| CN1CCc2cc(Cl)c(O)cc2[C@@H](c2ccccc2)C1 | inactive | inactive | inactive | inactive | inactive |
| C=C/C(C)=C/[C@@]1(C)SC(=O)C(C)=C1O | inactive | inactive | inactive | inactive | inactive |
| Fc1ccc(C(OCCCc2cnc[nH]2)c2ccc(F)cc2)cc1 | 13.9 µM (active) | inactive | 10.2 µM (active) | – | inactive |
| O=C1c2ccccc2-c2n[nH]c3cccc1c23 | 26.6 µM (active) | inactive | inactive | – | inactive |
| CN(C)c1ccc(/C=C2\C(=O)Nc3ccccc32)cc1 | inactive | 3.35 µM (active) | inactive | – | 3.1 µM (active) |
| NC[C@@H]1O[C@H](C23CC4CC(CC(C4)C2)C3)Cc2c1ccc(O)c2O | 22.8 µM (active) | inactive | inactive | – | inactive |
| CC[C@@H](C)[C@H]1O[C@]2(CC[C@@H]1C)C[C@@H]1C[C@@H](C/C=C(\C)[C@@H](O[C@H]3C[C@H](OC)[C@@H](O[C@H]4C[C@H](OC)[C@@H](O)[C@H](C)O4)[C@H](C)O3)[C@@H](C)/C=C/C=C3\CO[C@@H]4[C@H](O)C(C)=C[C@@H](C(=O)O1)[C@]34O)O2 | 12.3 µM (active) | inactive | 16.8 µM (active) | 23.7 µM (active) | inactive |
